# Laboratory results: the supplement of paper PMC8728848
# The sample as a whole holds a higher share of the strongest signals than the screen did.
# B1: Eosinophil cationic protein (ECP) (Homo sapiens), P12724 (protein)
# chain: MVPKLFTSQICLLLLLGLMGVEGSLHARPPQFTRAQWFAIQHISLNPPRCTIAMRAINNYRWRCKNQNTFLRTTFANVVNVCGNQSIRCPHNRTLNNCHRSRFRVPLLHCDLINPGAQNISNCTYADRPGRRFYVVACDNRDPRDSPRYPVVPVHLDTTI
# How the values were obtained:
# Experiment in all cases: glycan array binding signal (z-score within array); higher = stronger binding
# Settings in all cases: glycan notation: IUPAC condensed, linker removed
# [1] = target: Fuc(a1-2)Gal(b1-3)[Fuc(a1-4)]GlcNAc(b1-3)[Gal(b1-4)GlcNAc(b1-6)]Gal(b1-4)Glc
# Summary of the method: (§1)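 The binding signal is a Z-score computed within each array. Data were drawn from 3228 arrays in the Consortium for Functional Glycomics database, restricted to those with a known protein sequence. Scores were averaged over arrays of the same protein sequence at different concentrations or buffers, and over linkers, and negative values can be taken as non-binding.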
# Fuc(a1-2)Gal(b1-4)Glc = target: Fuc(a1-2)Gal(b1-4)Glc
# Summary of the method: as §1
# [2] = target: Fuc(a1-2)Gal(b1-4)[Fuc(a1-3)]GlcNAc(b1-3)GalNAc
# Summary of the method: as §1
# [3] = target: Fuc(a1-2)[Gal(a1-4)]Gal(b1-4)GlcNAc
# Summary of the method: as §1
# [4] = target: Fuc(a1-2)[GalNAc(a1-3)]Gal
# Summary of the method: as §1
# [5] = target: Fuc(a1-3)[Gal(b1-4)]GlcNAc(b1-6)GalNAc
# Summary of the method: as §1
# [6] = target: Fuc(a1-3)[GalNAc(b1-4)]GlcNAc
# Summary of the method: as §1
# [7] = target: Gal(a1-3)Fuc(a1-2)Gal(b1-4)GlcNAc(b1-3)[Gal(a1-3)Fuc(a1-2)Gal(b1-4)GlcNAc(b1-6)]GalNAc
# Summary of the method: as §1
# [8] = target: Gal(a1-3)Gal(b1-3)GlcNAc(b1-2)Man(a1-3)[Gal(a1-3)Gal(b1-3)GlcNAc(b1-2)Man(a1-6)]Man(b1-4)GlcNAc(b1-4)GlcNAc
# Summary of the method: as §1
# [9] = target: Gal(a1-3)Gal(b1-4)[Fuc(a1-3)]GlcNAc(b1-2)Man(a1-3)[Gal(a1-3)Gal(b1-4)[Fuc(a1-3)]GlcNAc(b1-2)Man(a1-6)]Man(b1-4)GlcNAc(b1-4)GlcNAc
# Summary of the method: as §1
# Gal(a1-4)Gal(b1-4)Glc = target: Gal(a1-4)Gal(b1-4)Glc
# Summary of the method: as §1
# [10] = target: Gal(b1-3)GlcNAc(b1-6)Gal(b1-4)GlcNAc
# Summary of the method: as §1
# [11] = target: Gal(b1-3)[Fuc(a1-4)]GlcNAc(b1-2)Man(a1-3)[Gal(b1-3)[Fuc(a1-4)]GlcNAc(b1-2)Man(a1-6)]Man(b1-4)GlcNAc(b1-4)GlcNAc
# Summary of the method: as §1
# [12] = target: Gal(b1-4)GlcNAc(b1-2)Man(a1-3)Man(b1-4)GlcNAc(b1-4)GlcNAc
# Summary of the method: as §1
# [13] = target: Gal(b1-4)GlcNAc(b1-2)Man(a1-3)[Gal(b1-4)GlcNAc(b1-2)Man(a1-6)]Man(b1-4)GlcNAc(b1-4)[Fuc(a1-6)]GlcNAc
# Summary of the method: as §1
# [14] = target: Gal(b1-4)GlcNAc(b1-2)Man(a1-6)Man(b1-4)GlcNAc(b1-4)GlcNAc
# Summary of the method: as §1
# [15] = target: Gal(b1-4)GlcNAc(b1-3)[Gal(b1-4)GlcNAc(b1-6)]GalNAc
# Summary of the method: as §1
# [16] = target: Gal(b1-4)GlcNAc(b1-6)[Gal(b1-3)]GalNAc
# Summary of the method: as §1
# Gal3S(b1-4)GlcNAc = target: Gal3S(b1-4)GlcNAc
# Summary of the method: as §1
# [17] = target: Gal3S(b1-4)[Fuc(a1-3)]Glc
# Summary of the method: as §1
# Gal3S4S(b1-4)GlcNAc = target: Gal3S4S(b1-4)GlcNAc
# Summary of the method: as §1
# Gal3S6S(b1-4)GlcNAc = target: Gal3S6S(b1-4)GlcNAc
# Summary of the method: as §1
# GalNAc(b1-3)Gal = target: GalNAc(b1-3)Gal
# Summary of the method: as §1
# Glc(b1-4)Glc = target: Glc(b1-4)Glc
# Summary of the method: as §1
# [18] = target: GlcNAc(a1-4)Gal(b1-4)GlcNAc(b1-3)Gal(b1-4)GlcNAc
# Summary of the method: as §1
# [19] = target: GlcNAc(a1-4)Gal(b1-4)GlcNAc(b1-3)Gal(b1-4)[Fuc(a1-3)]GlcNAc(b1-3)Gal(b1-4)[Fuc(a1-3)]GlcNAc
# Summary of the method: as §1
# [20] = target: GlcNAc(a1-6)Gal(b1-4)GlcNAc
# Summary of the method: as §1
# [21] = target: GlcNAc(b1-6)Gal(b1-4)GlcNAc
# Summary of the method: as §1
# Kdn(a2-3)Gal(b1-3)GalNAc = target: Kdn(a2-3)Gal(b1-3)GalNAc
# Summary of the method: as §1
# [22] = target: Man(a1-2)Man(a1-3)[Man(a1-2)Man(a1-6)]Man
# Summary of the method: as §1
# [23] = target: Man(a1-2)Man(a1-3)[Man(a1-2)Man(a1-6)]Man(a1-6)[Man(a1-2)Man(a1-2)Man(a1-3)]Man
# Summary of the method: as §1
# [24] = target: Man(a1-2)Man(a1-3)[Man(a1-2)Man(a1-6)]Man(a1-6)[Man(a1-2)Man(a1-2)Man(a1-3)]Man(b1-4)GlcNAc(b1-4)GlcNAc
# Summary of the method: as §1
# [25] = target: Man(a1-2)Man(a1-6)[Man(a1-3)]Man(a1-6)[Man(a1-2)Man(a1-2)Man(a1-3)]Man(b1-4)GlcNAc(b1-4)GlcNAc
# Summary of the method: as §1
# [26] = target: Neu5Ac(a2-3)Gal(b1-3)[Neu5Ac(a2-6)]GalNAc
# Summary of the method: as §1
# [27] = target: Neu5Ac(a2-3)Gal(b1-4)GlcNAc(b1-6)[Neu5Ac(a2-3)Gal(b1-3)]GalNAc
# Summary of the method: as §1
# Neu5Ac(a2-6)Gal(b1-4)Glc = target: Neu5Ac(a2-6)Gal(b1-4)Glc
# Summary of the method: as §1
# [28] = target: Neu5Ac(a2-6)Gal(b1-4)GlcNAc(b1-2)Man(a1-3)[Man(a1-6)]Man(b1-4)GlcNAc(b1-4)GlcNAc
# Summary of the method: as §1
binder,measurement,setting,value
B1,glycan array binding signal (z-score),[1],-0.315
same,glycan array binding signal (z-score),Fuc(a1-2)Gal(b1-4)Glc,-0.348
same,glycan array binding signal (z-score),[2],2.14
same,glycan array binding signal (z-score),[3],-0.421
same,glycan array binding signal (z-score),[4],-0.298
same,glycan array binding signal (z-score),[5],2.25
same,glycan array binding signal (z-score),[6],-0.183
same,glycan array binding signal (z-score),[7],0.494
same,glycan array binding signal (z-score),[8],1.32
same,glycan array binding signal (z-score),[9],2.23
same,glycan array binding signal (z-score),Gal(a1-4)Gal(b1-4)Glc,-0.102
same,glycan array binding signal (z-score),[10],-0.17
same,glycan array binding signal (z-score),[11],0.007
same,glycan array binding signal (z-score),[12],-0.103
same,glycan array binding signal (z-score),[13],0.16
same,glycan array binding signal (z-score),[14],-0.08
same,glycan array binding signal (z-score),[15],-0.091
same,glycan array binding signal (z-score),[16],-0.081
same,glycan array binding signal (z-score),Gal3S(b1-4)GlcNAc,0.818
same,glycan array binding signal (z-score),[17],2.4
same,glycan array binding signal (z-score),Gal3S4S(b1-4)GlcNAc,-0.557
same,glycan array binding signal (z-score),Gal3S6S(b1-4)GlcNAc,2.7
same,glycan array binding signal (z-score),GalNAc(b1-3)Gal,-0.382
same,glycan array binding signal (z-score),Glc(b1-4)Glc,0.024
same,glycan array binding signal (z-score),[18],8.33
same,glycan array binding signal (z-score),[19],4.18
same,glycan array binding signal (z-score),[20],3.15
same,glycan array binding signal (z-score),[21],0.126
same,glycan array binding signal (z-score),Kdn(a2-3)Gal(b1-3)GalNAc,0.204
same,glycan array binding signal (z-score),[22],-0.495
same,glycan array binding signal (z-score),[23],-0.174
same,glycan array binding signal (z-score),[24],-0.101
same,glycan array binding signal (z-score),[25],0.498
same,glycan array binding signal (z-score),[26],-0.097
same,glycan array binding signal (z-score),[27],-0.004
same,glycan array binding signal (z-score),Neu5Ac(a2-6)Gal(b1-4)Glc,0.151
same,glycan array binding signal (z-score),[28],-0.018
